A selection: hits, their analogues and other compounds. The true share with any hit is near 10%.
JMJD2A Tudor – qHTS Assay for Inhibitors of JMJD2A-Tudor Domain | Potency, µM (doses to about 114 µM), for the others: at the highest dose activity change, negative = inhibition, usual class: inhibitors | 390,000 compounds, 4.4% hits | AlphaScreen JMJD2A-Tudor / H3K4me3 peptide binding | AID 504339, 2011 | Lysine-specific demethylase 4A (Homo sapiens), O75164; also: potency is read from the fitted curve at half-maximal effect; % is scaled to controls: 0 for no effect and ±100 for the full control effect; nearly all actives have a fitted effect of over 50% in size
Target sequence (O75164 whole entry, looked up, the tested form may be a part): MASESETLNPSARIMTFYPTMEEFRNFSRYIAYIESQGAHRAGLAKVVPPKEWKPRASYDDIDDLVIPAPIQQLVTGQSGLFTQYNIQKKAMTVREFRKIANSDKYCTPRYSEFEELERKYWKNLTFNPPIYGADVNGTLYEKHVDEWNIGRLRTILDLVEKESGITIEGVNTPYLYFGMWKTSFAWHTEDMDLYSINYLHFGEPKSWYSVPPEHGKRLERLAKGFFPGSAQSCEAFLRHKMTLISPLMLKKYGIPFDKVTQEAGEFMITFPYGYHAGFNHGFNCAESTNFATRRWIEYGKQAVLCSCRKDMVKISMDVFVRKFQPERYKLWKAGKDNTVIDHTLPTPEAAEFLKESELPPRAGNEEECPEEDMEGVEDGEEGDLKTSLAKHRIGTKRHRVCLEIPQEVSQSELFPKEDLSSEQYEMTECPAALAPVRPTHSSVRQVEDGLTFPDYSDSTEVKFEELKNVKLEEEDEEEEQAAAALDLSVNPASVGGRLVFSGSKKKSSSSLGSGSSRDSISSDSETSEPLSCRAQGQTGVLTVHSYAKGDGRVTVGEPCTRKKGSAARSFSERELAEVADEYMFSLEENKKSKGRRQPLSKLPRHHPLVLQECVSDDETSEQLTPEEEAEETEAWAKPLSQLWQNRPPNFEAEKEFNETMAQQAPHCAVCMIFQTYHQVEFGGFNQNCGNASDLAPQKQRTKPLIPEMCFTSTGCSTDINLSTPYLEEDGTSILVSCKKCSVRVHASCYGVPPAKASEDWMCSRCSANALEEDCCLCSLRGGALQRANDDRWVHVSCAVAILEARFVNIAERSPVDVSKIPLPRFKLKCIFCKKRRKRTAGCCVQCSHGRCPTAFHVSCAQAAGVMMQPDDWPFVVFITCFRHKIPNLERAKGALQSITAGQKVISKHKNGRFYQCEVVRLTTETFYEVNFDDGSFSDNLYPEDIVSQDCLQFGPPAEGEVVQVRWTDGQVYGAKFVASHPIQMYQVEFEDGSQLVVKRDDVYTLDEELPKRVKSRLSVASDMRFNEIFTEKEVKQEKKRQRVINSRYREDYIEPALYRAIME
BAZ2B inh – qHTS Assay for Inhibitors of BAZ2B. Bromodomain adjacent to zinc finger domain protein 2B (Homo sapiens), Q9UIF8. AlphaScreen BAZ2B-H3K14Ac peptide displacement. Potency, µM (titrated, usually from 114 µM), for inactives: at the highest dose activity change, negative = inhibition, most hits filed as inhibitors. 360,000 compounds, 4.4% hits; also: potency is read from the fitted curve at half-maximal effect; % is scaled to controls: 0 for no effect and ±100 for the full control effect; nearly all actives have a fitted effect of over 60% in size
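Compounds, titrated to a top concentration of 110 uM, were incubated 30 min at room temperature with preformed BAZ2B/acetyl-K14 H3 peptide complex (50 nM each). Proximity signal was measured by AlphaScreen after 20 min with beads.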
Six1-Eya2 inh – qHTS Assay for Inhibitors of the Six1/Eya2 Interaction | AlphaScreen GST-Six1/His-Eya2 binding, biochemical; stronger effect = lower value | activity change, % (no concentration beside the values) | 360,000 compounds, 0.56% hits; in the data active = activity change below about -65%; inconclusive = mostly about -30% to -63%; also: % is scaled to controls: 0 for no effect and ±100 for the full control effect
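AlphaScreen with GST-Six1 and His-Eya2 (5X mix: 250 nM and 500 nM), glutathione donor and nickel acceptor beads; buffer 50 mM Tris pH 8.0, 300 mM NaCl, 1 mM TCEP; 1 h at 37 C in the dark.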
CtBP-E1A blk – qHTS Assay for Inhibitors of the CtBP/E1A Interaction | CtBP / adenovirus E1A interaction (AlphaScreen) | AlphaScreen GST-E1A/His-CtBP binding, 1536-well; stronger effect = lower value | activity change, % (no concentration beside the values) | 340,000 compounds, 0.49% hits; in the data active = activity change below about -65%; inconclusive = mostly about -30% to -63%; also: % is scaled to controls: 0 for no effect and ±100 for the full control effect
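GST-E1A and His-tagged CtBP (125 nM each as 5X stock) were preincubated with pin-transferred compound for 2 h at 37 °C in the dark, then glutathione donor and nickel acceptor beads were added for 1 h before AlphaScreen reading.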
HP1b chromo inh – HTS for Inhibitors of HP1-beta Chromodomain Interactions with Methylated Histone Tails; AlphaScreen HP1-beta / biotin-H3K9me3 peptide binding; Chromobox protein homolog 1 (Homo sapiens), P83916; Potency, µM (top dose mostly 114 µM), inactives show top-dose activity change, negative = inhibition, most hits filed as inhibitors; 390,000 compounds, 0.56% hits; AID 540317, 2011; also: potency is read from the fitted curve at half-maximal effect; nearly all actives have a fitted effect of over 70% in size
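Compound inhibition of the preformed complex between 50 nM HP1-beta and 50 nM biotinylated H3K9me3 peptide was read by AlphaScreen. Buffer was PBS pH 7.4 with 0.01% Tween-20. Incubations ran 30 min at room temperature, with 10 ug/mL donor/acceptor beads.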
G9a inh – qHTS Assay for Inhibitors of Histone Lysine Methyltransferase G9a; Histone-lysine N-methyltransferase EHMT2 (Homo sapiens), Q96KQ7; G9a H3K9 monomethylation, AlphaScreen, 2 h; Potency, µM (doses to about 102 µM), for inactives: top-dose activity, negative = inhibition, usual class: inhibitors; 350,000 compounds, 8.8% hits; also: potency is read from the fitted curve at half-maximal effect; % is scaled to controls: 0 for no effect and ±100 for the full control effect; nearly all actives have a fitted effect of over 75% in size
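AlphaScreen detection with an anti-monomethyl H3K9 antibody quantified product after a 2 h room-temperature reaction containing 500 nM biotinylated H3K9 peptide, 20 µM SAM and 20 nM enzyme, which had been preincubated 15 min with compound.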
* hit, by the source's call; ? = inconclusive; . = no result given; [ ] = dose if it differs, or a comment. Unless noted, calls follow the shape of the dose curve; as a rule, active = well fitted inhibition curve with a large enough effect; inconclusive = small, poorly fitted or top-dose-only effect; inactive = no such curve, though single readings can be large or run the other way.

SMILES | JMJD2A Tudor | BAZ2B inh | Six1-Eya2 inh | CtBP-E1A blk | HP1b chromo inh | G9a inh
COc1ccc(CNC(=O)CCc2cn(C)c3ccccc23)cc1 | -27.5% | ? | . | . | 9.6% | -33.4%[59 µM]
c1ccc(-c2cc3ccccc3[nH]2)cc1 | -9.4% | -4.7% | -8.4 | 3.4 | 26.4% | .
Fc1cccc(NCc2cccn2-c2nnc(N3CCOCC3)s2)c1 | -16.8% | 0.1%[57.1 µM] | . | . | 29.6% | -1.6%[59 µM]
COc1ccc(N2CCN(C(=O)c3cc4c(s3)CCCCC4)CC2)cc1 | 50.1µM* | 12.6µM* | ? | ? | ? | ?
O=C(NCC1CCCO1)c1cc(S(=O)(=O)N2CCCCC2)ccc1Cl (centres undefined) | -8.4% | 56.2µM* | 8.0 | . | 35.5% | 8.0%[12.7 µM]
CC[n+]1c(/C=C/C=C/N(C(C)=O)c2ccccc2)sc2ccccc21 | 79.4µM* | 28.2µM* | 0.0 | 4.3 | -30.3% | 29.0%[0.501 µM]
COc1ccc(N/N=C(\C#N)C(=N)N2CCOCC2)cc1 | -30.6% | -30.9% | -4.7 | -4.0 | 12.0% | 28.2µM*
O=C(CCS(=O)(=O)c1ccc(Br)cc1)N1CCN(c2ccc(F)cc2)CC1 | -9.7% | 56.2µM* | -10.5 | . | 14.1% | 50.1µM*
COc1ccc(C)cc1NC(=O)C1CCN(S(=O)(=O)c2cc(Br)cc3c2N(C(C)=O)CC3)CC1 | -24.9% | -33.4% | . | . | 7.3% | -31.2%[59 µM]
Cc1cc(Nc2ccc(F)cc2F)nc(-n2nc(C)cc2C)n1 | ? | -37.0% | . | . | 16.1%[57 µM] | 10.0%[59 µM]
COc1ccc(N2CCN(C(=O)c3cc4c(-c5cccc(OC)c5)nn(C)c4s3)CC2)cc1 | 39.8µM* | 25.1µM* | ? | ? | ? | ?
O=[N+]([O-])c1nn(-c2ccc3c(c2)OCCO3)n(O)c1=NCc1ccc(F)cc1 | 35.5µM* | 35.5µM* | ? | -12.8 | ? | ?
Oc1c(CN2CCCCC2)cc(Br)c2cccnc12 | 22.4µM* | 28.2µM* | -91.0* | -92.3* | 26.1% | ?
CCOC(=O)c1cnc(SC2CCc3ccccc3C2=O)nc1N (centres undefined) | -19.8%[57.1 µM] | -2.6% | -0.3 | -7.6 | -11.4% | 35.5µM*
CNC(=O)COC(=O)c1ccccc1C(=O)c1ccc(Cl)c([N+](=O)[O-])c1 | -6.5% | -2.9% | -0.2 | . | 24.6% | -23.3%
Cc1cc(C(=O)CSc2ncccn2)c(C)n1-c1cccc(F)c1 | -28.8% | -39.0% | -9.0 | 0.3 | -5.1% | ?
CCCNC(=O)C1CCC(Cn2c(=O)c3sccc3n(CC(=O)N(CC)CC)c2=O)CC1 (centres undefined) | -2.7% | 20.6% | . | . | 100.0% | 16.1%[59 µM]
Cc1cccc(CNC(=O)c2cnc3sc(N4CCCCCC4)nn3c2=O)c1 | ? | -7.6% | . | . | -6.2% | 20.4%[59 µM]
O=C(CSc1ccc(Cl)cc1)N1CCOCC1 | -16.5% | 2.1% | 2.8 | 8.2 | 40.5% | 4.1%[12.7 µM]
Cc1ccc(S(=O)(=O)N(C)CCCC(=O)Nc2ccc(F)cc2)cc1 | -10.6% | . | 9.3 | -11.5 | 38.2% | -28.1%
COc1ccc(S(=O)(=O)Oc2ccc(C(=S)N3CCOCC3)cc2OC)cc1 | -22.1% | -3.7% | -9.9 | -1.9 | 19.6% | .
S=C(Nc1ccccc1)N1CCOCC1 | 6.0% | -10.6% | 7.6 | 1.0 | 41.9% | -24.1%
CCCn1c(SC/C(O)=C(\C#N)c2nc3ccccc3[nH]2)n[nH]c1=O | -12.5% | -13.4% | -5.0 | 3.8 | 26.6% | 16.3%
CC1=C(C(=O)OCc2ccc(C)cc2)C(c2ccccc2C(F)(F)F)CC(=O)N1 (centres undefined) | -5.1% | -5.2% | . | . | 18.7% | -37.9%[59 µM]
CCOc1ccc(-n2nc3ccc(NC(=O)CC)cc3n2)cc1 | ? | -25.6% | 10.3 | 5.7 | -6.4% | 35.5µM*
SMILES | JMJD2A Tudor | BAZ2B inh | Six1-Eya2 inh | CtBP-E1A blk | HP1b chromo inh | G9a inh
Cc1c(-c2nnc(SCC(=O)Nc3ccccc3F)o2)nnn1-c1ccc(F)cc1 | -20.4% | -18.8% | . | . | 7.7%[57 µM] | -3.9%[59 µM]
COc1ccc(C2OC34CCCCC3C(C#N)(C#N)C2(C#N)C(=N)O4)cc1 (centres undefined) | -22.4% | -33.9% | -4.5 | -14.4 | 32.8% | 50.1µM*
Cc1nc2c(C)cccn2c1/C(O)=C1\C(=O)C(=O)N(CCN(C)C)C1c1ccco1 (centres undefined) | 22.4µM* | -0.2% | 0.0 | 4.0 | 17.4% | -45.3%
C#CCOCCOCCOCCNc1nc(N2CCN(C(=O)[C@H]([C@@H](C)O)n3cc(CCCCN)nn3)CC2)nc(N2CCN(C(=O)[C@H]([C@@H](C)CC)n3cc(CCCCN)nn3)CC2)n1 | -14.1% | -31.1% | 0.6 | . | 39.0% | 0.5%[2.33 µM]
CC(C)(C)c1cccc(S(=O)(=O)N2CCN(c3nc(-c4cccs4)nc4ccccc34)CC2)c1 | -17.0% | . | . | . | 32.2% | .
COc1ccc(-n2nnnc2SCC(=O)N2CCOCC2)cc1 | -12.1% | -4.5% | 0.4 | -4.0 | 5.2% | -0.8%[59 µM]
Cc1cccc(-c2nc(S(=O)(=O)c3ccc(F)cc3)c(N3CCN(c4ccccc4)CC3)o2)c1 | ? | ? | . | . | -17.7% | -5.2%[59 µM]
C#CCOCCOCCOCCNc1nc(N2CCN(C(=O)CCCCCCCCCCNC(=O)[C@@H](CCC(=O)O)n3cc(CCCCCN)nn3)CC2)nc(N2CCN(C(=O)CCCCCCCCCCNC(=O)[C@H](CO)n3cc(CCCSC)nn3)CC2)n1 | 44.7µM* | ? | -13.1 | ? | 28.0% | -10.6%[2.33 µM]
COc1cc(CN2CCCC(C)C2)ccc1OCc1ccccc1 (centres undefined) | -14.3% | 10.6% | 6.1 | -6.1 | 11.9% | .
CCCCCCCCCCCC(CC1OC(=O)C1CCCCCC)OC(=O)C(CC(C)C)NC=O (centres undefined) | . | . | . | . | . | -2.1%[2.33 µM]
COc1ccc(N2CCN(C(=O)c3ccc4c(c3)NC(=O)C(CSCc3cccc(F)c3)N4)CC2)cc1 (centres undefined) | . | -36.8% | . | . | . | 20µM*
CCOC(=O)Cc1cc(=O)n(-c2nc3ccccc3s2)[nH]1 | -32.3% | 0.4% | -14.6 | -14.0 | 13.5% | 31.6µM*
COc1ccc(NC(=O)/C(C#N)=C/c2ccc(Br)o2)cc1 | ? | 50.1µM* | -8.5 | 3.1 | -0.2% | -43.2%[12.7 µM]

Screens (PubChem BioAssay)
